Assay outcomes deposited in PubChem BioAssay by National Center for Advancing Translational Sciences (NCATS).
nsP2pro primary = inhibitors of chikungunya virus nsP2 protease; FRET peptide cleavage, nsP2pro, fluorescence 1 h; 1.1% of 31,000 active; Q8JUX6; Potency, µM (top dose mostly 24.9 µM), inactives show at the top dose activity change, negative = inhibition, usual class: inhibitors; AID 1964107; also: nearly all actives have a fitted effect of over 60% in size
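Enzyme 150 nM, substrate 2.5 uM (both final); Tris-HCl 10 mM pH 8.0 + 0.01% Tween 20; cpd up to 25 uM, 7 pts; 15 min preinc., 1 h RT; fluorescence ex 525/em 598.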
nsP2 cell sec = inhibits CHIKV nsP2 protease in cells. shares compounds with nsP2pro primary. cell-based CHIKV nsP2 protease reporter assay. Potency, µM (series often up to 51.1 µM), inactives show top-dose activity change, negative = inhibition, usual class: inhibitors. 10% of 450 active. AID 1964100; also: nearly all actives have a fitted effect of over 70% in size
Target sequence (Q8JUX6 220-798 limits assumed): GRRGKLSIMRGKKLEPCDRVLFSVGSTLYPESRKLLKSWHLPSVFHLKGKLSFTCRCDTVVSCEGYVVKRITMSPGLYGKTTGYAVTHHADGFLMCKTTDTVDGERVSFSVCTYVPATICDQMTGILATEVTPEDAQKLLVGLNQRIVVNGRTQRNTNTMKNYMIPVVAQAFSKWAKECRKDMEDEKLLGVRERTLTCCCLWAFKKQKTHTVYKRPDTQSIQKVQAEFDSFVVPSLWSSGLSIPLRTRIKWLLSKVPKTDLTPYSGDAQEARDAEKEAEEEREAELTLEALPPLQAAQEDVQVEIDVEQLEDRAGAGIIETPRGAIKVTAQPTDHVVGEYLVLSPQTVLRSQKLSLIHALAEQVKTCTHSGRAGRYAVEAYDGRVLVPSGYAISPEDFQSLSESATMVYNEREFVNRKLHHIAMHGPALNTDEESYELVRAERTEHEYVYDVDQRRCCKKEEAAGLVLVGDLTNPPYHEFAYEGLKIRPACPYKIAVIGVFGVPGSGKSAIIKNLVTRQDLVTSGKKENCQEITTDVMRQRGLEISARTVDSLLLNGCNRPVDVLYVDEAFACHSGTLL
CHIKV NSP2 FL = inhibits full-length CHIKV NSP2 enzyme | AID 1964101 | Full-length CHIKV NSP2 protease enzymatic counterscreen | shares compounds with nsP2pro primary | Potency, µM (highest dose often 50.7 µM), inactives show top-dose activity change, negative = inhibition, hits mostly inhibitors | 39% of 410 active; also: nearly all actives have a fitted effect of over 65% in size
Furin counter = selectivity counter-screen for CHIKV nsP2 protease inhibitors: human furin. Potency, µM (top dose mostly 50.6 µM), for the others: at the highest dose activity change, negative = inhibition, most hits filed as inhibitors. shares compounds with nsP2pro primary. 6% of 410 active. Recombinant human furin enzymatic counterscreen, fluorogenic substrate. AID 1964102
nsP2 NS23 pep = nsP2pro inhibition on native NS2/3 peptide substrate; shares compounds with nsP2pro primary; Purified CHIKV nsP2 protease, endogenous NS2/3 peptide cleavage; Potency, µM (titrated, usually from 51 µM), inactives show at the highest dose activity change, negative = inhibition, actives largely listed as inhibitors; 34% of 410 active; also: nearly all actives have a fitted effect of over 55% in size
Papain cs = selectivity counter-screen for CHIKV nsP2 protease inhibitors: papain. 5% of 410 active. shares compounds with nsP2pro primary. AID 1964104. purified papain protease activity, enzymatic inhibition. Potency, µM (doses to about 51 µM), without a hit: top-dose activity change, negative = inhibition, usual class: inhibitors
nsP2pro confirm = CHIKV nsP2 protease inhibition, confirmatory qHTS; Potency, µM (top dose mostly 25.5 µM), for inactives: top-dose activity change, negative = inhibition, actives largely listed as inhibitors; AID 1964105; shares compounds with nsP2pro primary; CHIKV nsP2 protease enzymatic activity, qHTS; 43% of 410 active; also: nearly all actives have a fitted effect of over 75% in size
HCV NS3 counter = selectivity counter-screen for CHIKV nsP2 protease inhibitors: HCV NS3/4A. shares compounds with nsP2pro primary. HCV NS3/4A protease biochemical counterscreen. Potency, µM (series often up to 50.9 µM), actives largely listed as inhibitors. 20% of 410 active. AID 1964106; also: nearly all actives have a fitted effect of over 55% in size
Numbers without * were called inactive; i = inactive; ? = inconclusive; ! = not confirmed by another sample; [ ] = another dose, or the depositor's remark. Shown is part of a subset that was picked to be rich in hits. Calls follow the shape of the full dose curve. % is scaled to controls: 0 for no effect and ±100 for the full control effect; potency is read from the fitted curve at half-maximal effect.

SMILES	nsP2pro primary	others
COc1ccc(Cl)cc1[C@@]1(F)C(=O)Nc2cc(C(F)(F)F)ccc21	1%
N#Cc1ccccc1Nc1ncc(-c2cccc3ccccc23)o1	-61%
OCC(CO)(CO)NCC(O)Cn1c2ccc(Cl)cc2c2cc(Cl)ccc21 (stereo not given)	24%
Cn1nnnc1Sc1ncnc2scc(-c3cccc(N)c3)c12	1.8µM*	nsP2 cell sec=21µM*;CHIKV NSP2 FL=-10%;Furin counter=-4%;nsP2 NS23 pep=-14%;Papain cs=-6%;nsP2pro confirm=18%;HCV NS3 counter=i
Fc1ccccc1N1CCN(c2ncc3c(n2)CCN(Cc2ccc(Br)s2)C3)CC1	2%
Cc1cccc(-n2cnc3cc(C(=O)N4CCCCCC4)ccc32)c1	-1%
CC[C@H](C)/C=C(C)/C=C/C1=CC2=CC(=O)[C@]3(C)OC(=O)[C@@H](C(C)=O)[C@@H]3C2=CO1	?	nsP2 cell sec=2%[33.5 µM];CHIKV NSP2 FL=?;Furin counter=-22%[33.5 µM];nsP2 NS23 pep=?;Papain cs=41%[33.5 µM];nsP2pro confirm=?;HCV NS3 counter=i
CC(C)=CCC/C(C)=C/CO[C@@H]1O[C@H](CO[C@@H]2OC[C@](O)(CO)[C@H]2O)[C@@H](O)[C@H](O)[C@H]1O	-9%[10 µM]
CCc1nc2ccc(C(=O)N3CCN(c4cccc(OC)c4)CC3)cc2nc1CC	-13%
Cc1cc(C)nc(NC(=S)N2CCN(c3cccc(C(F)(F)F)n3)CC2)c1	-35%
N#Cc1ccc(-c2ccc(CNc3ccc(N4CCCCC4)cc3)o2)cc1	3.5µM*	nsP2 cell sec=?;CHIKV NSP2 FL=-61%;Furin counter=-4%;nsP2 NS23 pep=?;Papain cs=-21%;nsP2pro confirm=?;HCV NS3 counter=1.8µM*
COc1ccc(CC(=O)N2CCC(c3n[nH]c(=O)n3Cc3ccc(F)cc3)CC2)cc1	i
CC(O)(C#Cc1ccc2c(c1)N(c1nc(N)ncc1Cl)CC2)c1nccs1 (stereo not given)	5µM*!	nsP2 cell sec=2.1µM*;CHIKV NSP2 FL=7.3µM*;Furin counter=?;nsP2 NS23 pep=15µM*;Papain cs=-22%;nsP2pro confirm=2.2µM*;HCV NS3 counter=?
COc1ccc(CNc2nc(-c3ccco3)nn2C(=O)c2ccccc2Cl)cc1	-22%
O=C1c2ccccc2C(=O)c2oc(-c3ccccc3)nc21	8.8µM*	nsP2 cell sec=-26%;CHIKV NSP2 FL=?;Furin counter=-5%;nsP2 NS23 pep=-24%;Papain cs=-1%;nsP2pro confirm=-21%;HCV NS3 counter=i
CC1=NOC2(CCN(CC3CC3)CC2)C1	-3%[39.2 µM]
c1c(C2CC2)nnn1C1CNC1	8.9µM*	nsP2 cell sec=15%;CHIKV NSP2 FL=-18%;Furin counter=-25%;nsP2 NS23 pep=?;Papain cs=-1%;nsP2pro confirm=?;HCV NS3 counter=?
Nc1cc(-c2nc(Nc3ccc(F)c(F)c3)c3ccccc3n2)ccn1	-14%
CC(C)COC(=O)N1[C@@H](c2ccco2)[C@@H](CO)C[C@]12CCCCNC2=O	?	nsP2 cell sec=2%;CHIKV NSP2 FL=-15%;Furin counter=-10%;nsP2 NS23 pep=?;Papain cs=-4%;nsP2pro confirm=-18%;HCV NS3 counter=?
COc1ccc(C(=O)N2CC(CO)C3(CCNCC3)C2)cc1 (stereo not given)	-4%
c1ccc(CN(Cc2ccccc2)Cc2nnc(-c3cc4ccccc4[nH]3)s2)cc1	8.9µM*	nsP2 cell sec=25%;CHIKV NSP2 FL=12%;Furin counter=-5%;nsP2 NS23 pep=27%;Papain cs=2%;nsP2pro confirm=2%;HCV NS3 counter=i
Cc1ccccc1C1=CCN(c2ncc(NC(=O)c3ccc(Cl)cc3)cc2C(=O)O)CC1	?	nsP2 cell sec=-5%
CC(C)(O)CNc1ncc(-c2ccnc(Nc3ccnc(Cl)c3)n2)c(CC2CC2)n1	11%
COc1cccc(CN2CCC(C(=O)N3CCCCCCNC(=O)CC3)CC2)c1	-4%
Cc1cccc(-c2noc([C@@H]3Cc4nc[nH]c4CN3C(=O)c3ccc(-c4ccccc4)cc3)n2)c1	i
SMILES	nsP2pro primary	others
COc1ccc(CC(=O)N2C[C@@H]3C[C@H](C2)c2c(-c4ccc(NC(C)=O)cc4)ccc(=O)n2C3)cc1	-5%
C=CCSc1nnc(-c2cccc3ccccc23)o1	2%
Oc1ccc([C@H]2CNCc3c2ccc(O)c3O)cc1O	3.5µM*	nsP2 cell sec=-21%;CHIKV NSP2 FL=?;Furin counter=-12%;nsP2 NS23 pep=23µM*;Papain cs=-5%;nsP2pro confirm=5µM*;HCV NS3 counter=0.58µM*
O=c1ncn(Cc2ccccc2)c2ccc(-c3cccnc3)nc12	-3%[39.2 µM]
CN1CCC(C(=O)c2cccc(NC(=O)c3c(F)cc(F)cc3F)n2)CC1	-15%
OCC1(Cc2ccccc2)CCCN(Cc2cn[nH]c2-c2ccc(F)cc2)C1 (stereo not given)	-2%
Cc1ccc(CN2CC[C@H](c3nnc(-c4ccco4)o3)C2)o1	2%[39.2 µM]
CC1=C2CC(O)(C(C)(C)O)C(O[C@@H]3O[C@H](CO)[C@@H](O)[C@H](O)[C@H]3O)CC(C)C2CC1=O (stereo not given in full)	30%[10 µM]
CC(=O)N[C@@H](CCCN=C(N)N)C(=O)N[C@H]1CSSC[C@@H](C(N)=O)NC(=O)[C@H](Cc2c[nH]c3ccccc23)NC(=O)[C@H](CCCN=C(N)N)NC(=O)[C@@H](Cc2ccccc2)NC(=O)[C@H](Cc2cnc[nH]2)NC(=O)[C@@H](C)NC1=O	224%
CCCS(=O)(=O)Nc1ccc(=O)n2c1[C@@H]1C[C@@H](CN(C(=O)Nc3ccc(OC)cc3)C1)C2	?	nsP2 cell sec=3%;CHIKV NSP2 FL=?;Furin counter=-9%;nsP2 NS23 pep=?;Papain cs=-2%;nsP2pro confirm=?;HCV NS3 counter=?
Cc1cc(=O)oc2cc(CN(C)CC(C)N3CCOCC3)ccc12 (stereo not given)	-10%
Cc1cc(C)nc(NC(=S)N2CCN(c3nccs3)CC2)c1	-9%
O=C1Nc2ccccc2CN(Cc2ccccc2)C12CCNC2 (stereo not given)	?	nsP2 cell sec=43%
CN(C(=O)/C=C/c1ccoc1)[C@@H]1CC[C@@]2(O)[C@H]3Cc4ccc(O)c5c4[C@@]2(CCN3CC2CC2)[C@H]1O5	-6%
C[C@@H]1O[C@@H](O[C@H]2[C@H](OC(=O)[C@]34CCC(C)(C)C[C@H]3C3=CCC5[C@@]6(C)CC[C@H](O[C@@H]7O[C@H](CO[C@@H]8OC[C@H](O)[C@H](O)[C@H]8O)[C@@H](O)[C@H](O)[C@H]7O)C(C)(C)C6CC[C@@]5(C)[C@]3(C)C[C@H]4O)OC[C@@H](O)[C@@H]2O)[C@H](O)[C@H](O)[C@H]1O[C@@H]1OC[C@H](O)[C@H](O[C@@H]2OC[C@@H](O)[C@H](O)[C@H]2O)[C@H]1O (stereo not given in full)	44%[5.1 µM]
COc1cccc(-c2cc(C3CCN(C(=O)Nc4ccccc4C(F)(F)F)CC3)[nH]n2)c1	i
CC1(C)SCCN(S(=O)(=O)c2ccc(OCC#CCO)cc2)[C@H]1C(=O)NO	?	nsP2 cell sec=-13%;CHIKV NSP2 FL=?;Furin counter=-3%;nsP2 NS23 pep=2%;Papain cs=-3%;nsP2pro confirm=?;HCV NS3 counter=i
COc1ccc(NC(=O)N[C@H]2CO[C@H]3[C@@H]2OC[C@@H]3n2nnnc2-c2ccccc2)cc1	-4%[39.2 µM]
COc1cc(OC)cc(C(=O)Nc2ccc(Cl)c(-c3nc4ccc(N(C)C)cc4[nH]3)c2)c1	10%
O=C(O)c1ccc(-n2cccc2/C=C2\SC(=O)N(Cc3ccc(Br)cc3)C2=O)cc1	i
COc1cccc(-c2nnnn2[C@H]2CO[C@H]3[C@@H]2OC[C@@H]3NC(=O)C2CCCCC2)c1	19%[39.2 µM]
